The structures appear in SMILES notation. Inconclusive results are not listed. Calls of active or inactive are those of the source. Calls come from the whole dose curve; as a rule, active = well fitted inhibition curve with a large enough effect in the repeat runs; inconclusive = weak or mixed curves, or effect the other way; inactive = no such curve, though single readings can be large or run the other way.
% is set by controls: 0 for no effect and ±100 for the full control effect.

A short description of this test: qHTS assay to identify small molecule antagonists of the retinoic acid receptor (RAR) signaling pathway (AID 1159552; note: nearly all actives have a fitted effect of over 50% in size). The following applies: C3RL4 RARE luciferase reporter, retinol-stimulated, 6 h; series mostly up to 92.4 µM; activity, negative = inhibition: at the top concentration. The source says: National Center for Advancing Translational Sciences [NCATS]
NIH Chemical Genomics Center [NCGC]
U.S. Environmental Protection Agency [EPA]
National Institutes of Environmental Health Sciences [NIEHS]
National Toxicology Program [NTP]
U.S. Food and Drug Administration [FDA]
All-trans Retinoic acid (atRA) is the potent natural metabolite of retinol and plays an important role in normal embryonic development and maintenance of cellular phenotype in adult animals. atRA is the activating ligand for the retinoic acid receptors (RARs) which form heterodimers with retinoid X receptors (RXRs) on the retinoic acid response element (RARE). Through activation of the RAR/RXRs nuclear receptors, atRA regulates the transcription of a large number of protein-coding genes and regulatory RNAs. Intracellular levels of atRA are controlled by the retinol signaling pathway (RSP) that regulates the biosynthesis and catabolism of atRA to maintain physiological levels. Chemicals that interfere with the RSP can cause abnormal intracellular levels of atRA and therefore are potential developmental toxicants. To assess compounds for the potential adverse effect on embryonic development through interfering with retinol signaling, a cell-based RARE luciferase reporter gene assay was used. C3RL4 cell line (OARSA/CFSAN/FDA, Laurel, MD) was used to screen Tox21 10K compound library for identifying inhibitors of the RSP.
Tox21 Assay Protocol Summary:
C3RL4 cells were seeded at 1,000/well in 4 uL of assay medium into white solid 1,536-well tissue culture plates (Greiner Bio-One North America Inc. Monroe, NC) using a Multidrop Combi (Thermo Scientific, Waltham, MA) dispenser. After incubation at 37 C and 5% CO2 for an overnight, 23 nL of compounds dissolved in DMSO, positive control or DMSO only were transferred by a Pintool station (Kalypsys, San Diego, CA). One ul of 1 uM (final concentration) of Retinol was added right after the compound addition by using a Flying Reagent Dispenser (FRD) (Aurora Discovery, San Diego, CA). After 6 hr incubation at 37 C and 5% CO2, 5 uL of Amplite Luciferase reagent (AAT Bioquest Inc. Sunnyvale, CA) was added to each assay plate using an FRD. Luminescence was quantified on a ViewLux plate reader (PerkinElmer, Waltham, MA) after 30 min incubation at room temperature.
On the technique in general: In qHTS, concentration-response curves come from the screen itself.
With `CCCCCCn1c(=O)c2c(ncn2C)n(C)c1=O`, the “activity, negative = inhibition” value is 5.08% [at 42.5 µM] (inactive).
Consider `CCCCC1CCC(=O)O1` (stereo not given), for which the “activity, negative = inhibition” value is 20.3% (inactive).
Consider `CS(=O)(=O)c1ccc([C@@H](O)[C@@H](CF)NC(=O)C(Cl)Cl)cc1`, for which the “activity, negative = inhibition” value was 12% [at 42.5 µM] (inactive).
The figure for `CCN1CC(CCN2CCOCC2)C(c2ccccc2)(c2ccccc2)C1=O` (stereo not given) is -4.08% [at 42.5 µM] (inactive); for `CCCNC(C)(C)COC(=O)c1ccccc1` it is -2.53% [at 42.5 µM] (inactive); for `CN1CCN(c2c(F)cc3c(=O)c(C(=O)O)cn(CCF)c3c2F)CC1` it is 5.63% [at 42.5 µM] (inactive).
`CC(=O)N[C@@H](CC(C)C)C(=O)O`: the “activity, negative = inhibition” value was -10.4% [at 42.5 µM] (inactive).
Take `COC(=O)c1ccc(OC)cc1`: the “activity, negative = inhibition” value was -1.78% (inactive).
Turning to `CCCCC(=O)O[C@]1(C(=O)CO)[C@H](C)C[C@H]2[C@@H]3CCC4=CC(=O)C=C[C@]4(C)[C@@]3(F)[C@@H](O)C[C@@]21C`, the “activity, negative = inhibition” value was -13.5% [at 42.5 µM] (inactive).
The value for `NC(=O)NS(=O)(=O)c1ccc(Cl)cc1` was -5.03% [at 42.5 µM] (inactive); that for `COc1cc(N)c(Cl)cc1C(=O)NC1CCN(Cc2ccccc2)CC1` was 11.2% [at 42.5 µM] (inactive); that for `Cc1cc2c(s1)Nc1ccccc1N=C2N1CCN(C)CC1` was -14.4% [at 42.5 µM] (inactive).
The value for `Nc1ccc2ccccc2c1S(=O)(=O)O` was 131% (inactive); that for `CCCCCCCCCC/C=C/C#N` was -13.7% (inactive); that for `CCCCC(CC)COC(=O)COc1cc(Cl)c(Cl)cc1Cl` (stereo not given) was -0.209% (inactive).
The value for `N#Cc1ccc(C(c2ccc(C#N)cc2)n2cncn2)cc1` was 5.84% [at 42.5 µM] (inactive); that for `COc1cc(C)ccc1C(C)C` was -14% (inactive).
As for `FC(F)(F)C(Cl)(Cl)Cl`, the “activity, negative = inhibition” value is -3.71% (inactive).
The figure for `CCCCNC(=S)NCCCC` is 25.1% (inactive).
For the compound `CC(C)CC(=O)OCc1ccccc1`, the “activity, negative = inhibition” value is -0.456% (inactive).
For the compound `Cc1cc(S(=O)(=O)O)c(N)cc1Cl`, the “activity, negative = inhibition” value is 34.7% (inactive).
Take `Cc1c[nH]c(=S)[nH]c1=O`: the “activity, negative = inhibition” value is 176% (inactive).
The value for `CC(=O)OC(C)OC(C)=O` was -0.864% (inactive).
Turning to `O=Cc1ccc(O)c(O)c1O`, the “activity, negative = inhibition” value was 83.5% [at 42.5 µM] (inactive).
The value for `COC(=O)/C=C(/C)N` was 0.305% [at 42.5 µM] (inactive); that for `O=C(O)[C@@H]1CSCN1` was 1.46% [at 42.5 µM] (inactive).
The figure for `CC(C)Nc1nc(N)nc(Cl)n1` is -2.39% (inactive).
For the compound `CC1=C(O)C(=O)OC1C` (stereo not given), the “activity, negative = inhibition” value is 10.6% (inactive).
The figure for `COc1cc(Cl)ccc1Cl` is -12.4% (inactive); for `O=C(O)C(=O)Cc1c[nH]c2ccccc12` it is 85.9% (inactive).
The value for `CCN(O)CC` was -0.841% (inactive); that for `CCNCCO` was 11.2% (inactive).
As for `CC(CNC1CCCCC1)OC(=O)c1ccccc1` (stereo not given), the “activity, negative = inhibition” value was -6.61% [at 42.5 µM] (inactive).
With `CN(C)Cc1ccccc1`, the “activity, negative = inhibition” value was 19.2% (inactive).
The figure for `FC(F)(F)C(F)(F)C(F)(F)C(F)(F)C(F)(F)C(F)(F)C(F)(F)C(F)(F)Br` is -1.19% [at 42.5 µM] (inactive); for `Cc1ccc([N+](=O)[O-])cc1Cl` it is 1.59% (inactive).
With `CCOC(=O)C(Br)c1ccccc1` (stereo not given), the “activity, negative = inhibition” value was 1.62% (inactive).
The figure for `C=Cc1ccccc1` is -3.25% (inactive).
In the case of `CCOc1ccc2nc(N)sc2c1`, the “activity, negative = inhibition” value is 116% (inactive).
For `CCN[C@H]1CN(CCCOC)S(=O)(=O)c2sc(S(N)(=O)=O)cc21`, the “activity, negative = inhibition” value is 6.36% [at 42.5 µM] (inactive).

These data come from PubChem BioAssay (Tox21).
